{"source": "PubChem BioAssay (NCATS)", "note": "Inconclusive results are not listed. Calls of active or inactive are those of the source. The call rests on the fitted dose curve; in most records, active means well fitted cell-killing curve with a large enough effect; inconclusive means small, poorly fitted or top-dose-only effect; inactive means no such curve, though single readings can be large or run the other way. On the % scale 0 is the no-effect control and ±100 the full control effect; potency means the concentration at half of the fitted maximal effect."}
{"assay": "MCF7 Cancer Cell Toxicity qHTS against the NCATS CANVASS Library (AID 1347369)", "conditions": "MCF7 viability, ATP luminescence (CellTiter-Glo), 72 h; series mostly up to 46 µM; activity change, negative = cytotoxicity: at the top concentration", "in_short": "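Luminescent ATP signal (CellTiterGlo) served as the cytotoxicity read-out after MCF7 breast cancer cells had been incubated 72 hr at 37C with natural products in an 11-point titration.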"}
{"compound": "C[C@]12CC[C@]3(C1)[C@H](CC2=O)C[C@@H](OC(=O)c1ccccc1)[C@H]1[C@](C)(C(=O)O)CCC[C@@]13C", "outcome": "inactive"}
{"compound": "Cc1occ2c1C(=O)c1c(cc(O)c(O)c1O)C2=O", "activity change, negative = cytotoxicity": "-7.45% (inactive)"}
{"compound": "C=C[C@](Cl)(CBr)CCC=C(C)C", "activity change, negative = cytotoxicity": "-1.16% (inactive)"}
{"compound": "CC(=O)O[C@H]1c2ccccc2-c2c3c(cc4c2[C@@H]1N(C(C)=O)CC4)OCO3", "activity change, negative = cytotoxicity": "-21.8% (inactive)"}
{"compound": "C=CC(CCCCC)C1C(=O)NC(=O)C1C(=O)C1C2C(C)CC(C(=O)O)CC2CC1(O)C(=O)/C=C/C", "note": "(configuration not stated)", "activity change, negative = cytotoxicity": "-4.55% (inactive)"}
{"compound": "O[C@H]1c2ccccc2-c2c3c(cc4c2[C@@H]1NCC4)OCO3", "Potency": "29.4 µM (active)"}
{"compound": "COc1cc(C2OCC3C(c4ccc(O)c(OC)c4)OCC23)ccc1O", "note": "(configuration not stated)", "activity change, negative = cytotoxicity": "-7.78% [at 9.17 µM] (inactive)"}
{"compound": "C[n+]1cc2cc(C(N)=O)[nH]c3c(=N)c(Cl)c(N)c1c23", "activity change, negative = cytotoxicity": "-15.6% (inactive)"}
{"compound": "COc1cc2c(c(O)c1O)C(=O)c1c(coc1C)C2=O", "Potency": "7.39 µM (active)"}
{"compound": "O=c1cc(-c2ccc(O)c(O)c2)oc2cc(O[C@@H]3O[C@H](CO)[C@@H](O)[C@H](O)[C@H]3O)cc(O)c12", "activity change, negative = cytotoxicity": "-1.91% (inactive)"}
{"compound": "C/C1=C/[C@@H](C)[C@H](O)[C@@H](O)/C=C/CC/C=C/C(=O)O[C@@H]1[C@H](C)C(=O)CCCC1CC(=O)NC(=O)C1", "activity change, negative = cytotoxicity": "-25% (inactive)"}
{"compound": "CN1CC[C@]2(c3cccc4c3N[C@H]3N(C)CC[C@@]43[C@]34CCN(C)[C@H]3Nc3ccccc34)c3ccccc3N[C@H]12", "Potency": "11.7 µM (active)"}
{"compound": "CC[C@H]1[C@H](C)[C@H](c2cc(OC)c(OC)cc2OC)[C@@H](C)[C@H](c2cc(OC)c(OC)cc2OC)[C@@]12C=C(OC)C(=O)C=C2OC", "outcome": "inactive"}
{"compound": "COc1cc2c(cc1OC)[C@@H](c1ccc3c(c1)OCO3)C(C)C(C)C2=O", "note": "(some centres not stated)", "outcome": "inactive"}
{"compound": "C/C=C(/C)c1c(Cl)c(O)c(C)c2c1Oc1c(Cl)c(O)c(Cl)c(C)c1C(=O)O2", "outcome": "inactive"}
{"compound": "CC(C)C[C@@H]1c2c(O)c(C=O)c(O)c(C=O)c2O[C@]2(C)C=C[C@@H](C(C)C)C[C@H]12", "outcome": "inactive"}
{"compound": "C/C=C(/C)c1cc(O)c(C)c2c1Oc1cc(O)cc(C)c1C(=O)O2", "activity change, negative = cytotoxicity": "-22.6% (inactive)"}
{"compound": "CC(C)[C@]12CC[C@@]3(C)[C@H](C)CC[C@H](O)[C@@]3(CC1)c1cc3c(cc12)[nH]c1ccccc13", "activity change, negative = cytotoxicity": "-22.7% (inactive)"}
{"compound": "C[C@H]1C=C[C@H]2CCCC[C@@H]2[C@H]1C(=O)[C@H]1CC2=C(C(=O)O)CCN2C1=O", "activity change, negative = cytotoxicity": "-25% (inactive)"}
{"compound": "C/C(=C\\CC[C@@H](C)[C@H]1CC[C@]2(C)C3=CCC4C(C)(C)[C@@H](O)C[C@@H](O)[C@]4(C)C3[C@H](O)C[C@@]12C)CO", "note": "(some centres not stated)", "activity change, negative = cytotoxicity": "-12.2% (inactive)"}
{"compound": "COC12OC1(C13OC1(OC)C(=O)c1cc4cc(C)oc(=O)c4c(O)c1C3O)C(O)c1c(cc3cc(C)oc(=O)c3c1O)C2=O", "note": "(configuration not stated)", "outcome": "inactive"}
{"compound": "CO[C@H]1[C@@H](OC(=O)/C(C)=C\\[C@@H]2O[C@@H]2[C@H]2O[C@H]2C)[C@H](O)[C@H](OCC23C[C@@H]4[C@H](C)CC[C@H]4C4(C=O)CC2C=C(C(C)C)C34C(=O)O)O[C@@H]1C", "note": "(some centres not stated)", "activity change, negative = cytotoxicity": "2.04% (inactive)"}
